Assay results: PubChem BioAssay (EPA / NIEHS)
Records with an inconclusive call do not appear. The source made the active and inactive calls. Rule for the calls: active = hit-call score of the fitted dose curve at least 0.9, where 1 is the maximum; inconclusive = response in the unintended direction; inactive = score below 0.9.

read-out: xenobiotic metabolism (CYP1A1), CYP1A1 (gene 1543); test: CLD_CYP1A1_48hr: CellzDirect (CLD) Gene Expression Assay for xenobiotic metabolism (CYP1A1) at 48 hours (AID 2283705)
Experimental: CLD_48hr is a cell-based, multiplexed-readout assay that uses hepatocyte, a human liver primary cell, with measurements taken at 48 hours after chemical dosing in a 96-well plate.CLD_CYP1A1_48hr is one of 16 assay component(s) measured or calculated from the CLD_48hr assay. It is designed to make measurements of mRNA induction, a form of inducible reporter, as detected with chemiluminescence signals by Quantitative Nuclease Protection Assay (qNPA) technology.Data from the assay component CLD_CYP1A1_48hr was analyzed at the endpoint, CLD_CYP1A1_48hr, in the positive analysis fitting direction relative to DMSO as the negative control and baseline of activity. Using a type of inducible reporter, gain-of-signal activity can be used to understand changes in the reporter gene as they relate to the gene CYP1A1. Furthermore, this assay endpoint can be referred to as a primary readout. To generalize the intended target to other relatable targets, this assay endpoint is annotated to the cyp intended target family, where subfamily is xenobiotic metabolism.
Human hepatocyte cultures were treated daily for two consecutive days with fresh dosing solutions containing appropriate concentrations of the 320 ToxCast chemicals (chemical identities were blinded to CellzDirect and other ToxCast collaborators), vehicle control (0.2% DMSO), and positive control inducers as summarized in Table 1. Due to the large number of treatment groups and chemicals examined, the ToxCast chemicals were divided into two groups (spanning two independent cultures of hepatocytes from separate donor preparations (Hu778: ToxCast plates 1 and 2; Hu776: ToxCast plates 3 and 4). Each preparation of human hepatocyte cultures was treated with respective vehicle control, medium only control, set of six positive controls/reference chemicals for the five hepatic receptor pathways, and a subset of eight of the ToxCast chemicals (indoxacarb, pyrithiobac-sodium, norflurazon, cyhalofop-butyl, methomyl, thiram, acetochlor, and propiconazole). These replicate data, coupled with internal replicates designed within the blinded ToxCast chemical library, provided additional data to evaluate interindividual differences between hepatocyte preparations and their potential impact on chemical profiles.Cell morphology and integrity were evaluated using phase-contrast microscopy as an indicator of hepatocyte cell health (Tyson & Green, 1987). Cultures for each treatment group (i.e., media, vehicle [0.2% DMSO], positive control inducers [multiple concentrations], and the ToxCast chemicals [multiple concentrations]) were observed and cell morphology was assessed relative to vehicle control cultures at each harvest time point (0, 6, 24, or 48 h). […] Images were evaluated at the conclusion of the study to assess changes in cell integrity and account for the effects of chemical exposure on uncharacteristic changes in concentration-dependent gene expression profiles. The results from these determinations of apparent cytotoxicity were annotated (yes/no) alongside the corresponding qNPA data for reference.At the conclusion of each treatment period, hepatocyte cultures (96-well) were washed with 1 volume of HBSS, lysed by addition of 25 ul ArrayPlate lysis buffer (HTG, Tucson, AZ), and 70 ul/well of Denaturation Oil, denatured by incubation at 95C for 10 min, and frozen at approximately -70C until analysis by nuclease protection assay (qNPA) (Roberts et al., 2007). For qNPA analysis, cell lysates were thawed at 50C for approximately 30 min, qNPA probes were added, and samples were incubated at 95C for 10 min to begin the detection process by denaturing the target RNA, dissociating the duplexes and secondary structure hybridization. At the conclusion of the hybridization period, S1 nuclease reagent was added to each sample to digest all nonprotected nucleotides at 50C for 60-90 min. […]

Structure (SMILES)	AC50	outcome
CCCN(CC)CC1COC2(CCC(C(C)(C)C)CC2)O1 (stereo not given)	3.97 µM (active)	
CCCCC(O)(Cn1cncn1)c1ccc(Cl)cc1Cl (stereo not given)	20 µM (active)	
O=C(Nc1ccccc1-c1ccc(Cl)cc1)c1cccnc1Cl	20 µM (active)	
CCCCC(C#N)(Cn1cncn1)c1ccc(Cl)cc1 (stereo not given)	35.1 µM (active)	
COC(=O)c1c(C(F)F)nc(C(F)(F)F)c(C2=NCCS2)c1CC(C)C	8.66 µM (active)	
Cc1cnc(C2=NC(C)(C(C)C)C(=O)N2)c(C(=O)O)c1 (stereo not given)		inactive
C=C(C)CN(CC)c1c([N+](=O)[O-])cc(C(F)(F)F)cc1[N+](=O)[O-]		inactive
OC(c1ccc(Cl)cc1)(c1ccc(Cl)cc1)C(Cl)(Cl)Cl	20 µM (active)	
COc1ccc(-c2ccccc2)cc1NNC(=O)OC(C)C		inactive
Nc1c(Cl)c(F)nc(OCC(=O)O)c1Cl		inactive
COCC(=O)N(c1c(C)cccc1C)C(C)C(=O)OC (stereo not given)		inactive
CCC(C)n1c(=O)[nH]c(C)c(Br)c1=O (stereo not given)	8.72 µM (active)	
CCOC(=O)C(C)OC(=O)c1cc(Oc2ccc(C(F)(F)F)cc2Cl)ccc1[N+](=O)[O-] (stereo not given)	20 µM (active)	
CCCC(=NOCC)C1=C(O)CC(CC(C)SCC)CC1=O (stereo not given)		inactive
CS(=O)(=O)c1cc(C(F)(F)F)ccc1C(=O)c1cnoc1C1CC1		inactive
CC(C)Nc1nc(Cl)nc(NC(C)C)n1		inactive
CCOc1cc(C(C)(C)C)ccc1C1COC(c2c(F)cccc2F)=N1 (stereo not given)	30.3 µM (active)	
COc1cc(Cl)c(OC)cc1Cl	3.97 µM (active)	
CSC(=O)c1c(C(F)F)nc(C(F)(F)F)c(C(=O)SC)c1CC(C)C	20 µM (active)	
COCC(C)N(C(=O)CCl)c1c(C)csc1C (stereo not given)		inactive

Structure (SMILES)	AC50	outcome
CCNP(=S)(OC)O/C(C)=C/C(=O)OC(C)C (stereo not given)	3.99 µM (active)	
Clc1cccc(C(Cl)(Cl)Cl)n1	3.97 µM (active)	
CC(C)N1C(=O)c2ccccc2NS1(=O)=O		inactive
Cc1cc(C)nc(Nc2ccccc2)n1	3.97 µM (active)	
CC1(C)CCC(=Cc2ccc(Cl)cc2)C1(O)Cn1cncn1 (stereo not given)	3.17 µM (active)	
C=CCOC(=O)C(C)(C)OC(=O)c1cc(-n2c(=O)cc(C(F)(F)F)n(C)c2=O)ccc1Cl		inactive
COC(=O)NS(=O)(=O)c1ccc(N)cc1		inactive
CCNC(=O)NC(=O)C(C#N)=NOC		inactive
COP(=S)(OC)Oc1ccc([N+](=O)[O-])c(C)c1	20 µM (active)	
CO/N=C(/C1=NOCCO1)c1ccccc1Oc1ncnc(Oc2ccccc2Cl)c1F	32.4 µM (active)	
O=c1n(Cl)c(=O)n(Cl)c(=O)n1Cl		inactive
CC(C)Oc1cccc(NC(=O)c2ccccc2C(F)(F)F)c1	36.6 µM (active)	
COCc1cnc(C2=NC(C)(C(C)C)C(=O)N2)c(C(=O)O)c1 (stereo not given)		inactive
CCOc1nc(C(Cl)(Cl)Cl)ns1	3.97 µM (active)	
Nc1cnn(-c2ccccc2)c(=O)c1Cl		inactive
N#Cc1c(Cl)cccc1Cl		inactive
CCN(CC)C(=O)C(C)Oc1cccc2ccccc12 (stereo not given)	27.9 µM (active)	
Cc1ccc(N=CN(C)C=Nc2ccc(C)cc2C)c(C)c1	5.87 µM (active)	
Cc1c(COC(=O)[C@@H]2[C@H](/C=C(\Cl)C(F)(F)F)C2(C)C)cccc1-c1ccccc1	20 µM (active)	
O=P(O)(O)CCCl		inactive
